The record followed here is PubChem BioAssay (EPA / NIEHS).

A structure can be active in one record and inactive in another. The source made the active and inactive calls. Rule for the calls: active = hit-call score of the fitted dose curve at least 0.9, where 1 is the maximum; inactive = score below 0.9.

As a reminder, the AC50 is the midpoint of the concentration-response curve, whichever way the signal moves.

The target of experiment [1] is Transcription factor E2F1 (Homo sapiens) (UniProt Q01094). Description: ATG_E2F_CIS: Attagene CIS-FACTORIAL HepG2 Assay for human E2F Transcription Factor 1 (AID 2282935). To be noted: HepG2 Attagene cis-reporter, E2F reporter RNA transcripts; actives raise or lower the signal. In a few lines: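 First, HepG2 cells were transfected with reporter transcription units. Next, they were dosed for 24 h. Then RNA was isolated, converted to cDNA, PCR-amplified, FAM-labeled, HpaI-digested and analyzed by capillary electrophoresis.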

The nature of experiment [2]: ATG_E_Box_CIS: Attagene CIS-FACTORIAL HepG2 Assay for human Enhancer Box (E-box) (AID 2282936). The note with it: HepG2 E-box cis-reporter transcription, actives raise or lower the signal. In a few lines:
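Endogenous transcription factor activity was sensed in human HepG2 liver cells through transfected cis-promoter reporter units. After 24 h of dosing, total RNA was reverse-transcribed and reporter cDNA resolved by capillary electrophoresis.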

A short description of experiment [3]: ATG_M_61_CIS: Attagene CIS-FACTORIAL HepG2 Assay for M61 Transcription Factor (Internal Marker) (AID 2282937). To be noted: HepG2 Attagene CIS-FACTORIAL M61 internal marker reporter; actives raise or lower the signal. Put shortly:
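Readout is reporter mRNA by RT-PCR, fluorescent primer extension and capillary electrophoresis, with gain or loss fitted relative to DMSO. Transfected HepG2 cells carrying endogenous-TF-driven cis reporters were exposed to chemicals for 24 hours.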

A short description of experiment [4]: ATG_EGR_CIS: Attagene CIS-FACTORIAL HepG2 Assay for human Early Growth Response 1 (EGR1) (AID 2282938). To be noted: HepG2 Attagene CIS-FACTORIAL EGR reporter mRNA; actives raise or lower the signal. In a few lines: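 After 24 h compound exposure, RNA from reporter-transfected HepG2 cells was reverse-transcribed, PCR-amplified, fluorescently labelled and resolved by capillary electrophoresis. EGR1 reporter transcript changes, up or down, were fitted against DMSO, reflecting endogenous transcription-factor activity.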

Experiment [5] in a line: ATG_M_19_CIS: Attagene CIS-FACTORIAL HepG2 Assay for M19 Transcription Factor (Internal Marker) (AID 2282939). The note with it: HepG2 Attagene CIS-FACTORIAL M19 internal marker reporter; actives raise or lower the signal. In a few lines:
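Background-control endpoint from a multiplexed HepG2 reporter panel. Cells carrying cis-regulated reporter constructs are treated 24 h, then reporter transcripts are amplified, fluorescently labelled and sized by capillary electrophoresis. DMSO defines baseline.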

A short description of experiment [6]: ATG_ERE_CIS: Attagene CIS-FACTORIAL HepG2 Assay for Estrogen Response Element (ERE) (AID 2282940). To be noted: HepG2 ERE cis-reporter, Attagene RNA transcript; actives raise or lower the signal. In a few lines:
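Cells used were human hepatoma HepG2, transfected with multiple reporter transcription units under cis-regulatory promoters. Reporter mRNA, read 24 h post-dosing via fluorescent RT-PCR products on capillary electrophoresis, was fitted bidirectionally relative to DMSO.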

Experiment [7] can be described thus: ATG_Ets_CIS: Attagene CIS-FACTORIAL HepG2 Assay for human Erythroblast Transformation Specific (ETS) (AID 2282941). To be noted: HepG2 ETS cis-reporter transcription, actives raise or lower the signal. Put shortly: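 Cis-regulated reporter mRNA induction in HepG2 (transient transfection), 24 h exposure, RT-PCR plus capillary electrophoresis detection; DMSO serves as negative control and baseline.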

Experiment [8] deals with Hepatocyte nuclear factor 3-beta (Homo sapiens) (UniProt Q9Y261). The experiment can be described thus: ATG_FoxA2_CIS: Attagene CIS-FACTORIAL HepG2 Assay for human Forkhead box A2 (FOXA2) (AID 2282942). The note with it: HepG2 cis-reporter transcription factor activity, 24 h; actives raise or lower the signal. In a few lines:
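Endogenous transcription factor activity is captured via cis-element-driven reporter transcripts in transfected HepG2. Total RNA taken at 24 h post-dosing; labelled RT-PCR products resolved by capillary electrophoresis. Gain or loss fitted versus DMSO.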

A short description of experiment [9]: ATG_FoxO_CIS: Attagene CIS-FACTORIAL HepG2 Assay for human Forkhead box O (FoxO) (AID 2282943). To be noted: HepG2 Attagene cis-reporter, FoxO element, mRNA; actives raise or lower the signal. Put shortly:
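Values reflect reporter mRNA induction or loss in HepG2 cells 24 h post-dosing, fitted bidirectionally with DMSO as negative control and baseline. Detection used RT-PCR and fluorescence capillary electrophoresis.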

Experiment [10] can be described thus: ATG_GATA_CIS: Attagene CIS-FACTORIAL HepG2 Assay for human GATA Binding Protein (AID 2282944). The note with it: HepG2 GATA cis-element reporter, Attagene multiplex mRNA; actives raise or lower the signal. Put shortly:
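Endogenous transcription factor activity was captured through cis-promoter-driven reporters in transfected HepG2 cells. After 24 h exposure, reporter transcripts were quantified by RT-PCR with fluorescent capillary electrophoresis, and responses fitted both directions against DMSO.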

Experiment [11] can be described thus: ATG_GLI_CIS: Attagene CIS-FACTORIAL HepG2 Assay for human Zinc Finger Protein GLI1 (AID 2282945). To be noted: HepG2, Attagene cis-factorial reporter mRNA, GLI element; actives raise or lower the signal. In a few lines:
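HepG2 cells transiently transfected with cis-promoter multiplexed reporter units report endogenous transcription factor activity. After 24 h chemical exposure, reporter mRNA was quantified by RT-PCR, 6-FAM labelling, HpaI digestion and capillary electrophoresis, with bidirectional fitting against DMSO.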

A short description of experiment [12]: ATG_GRE_CIS: Attagene CIS-FACTORIAL HepG2 Assay for human Glucocorticoid Response Elements (GRE) (AID 2282947). The note with it: HepG2 GRE cis-reporter, Attagene multiplex mRNA; actives raise or lower the signal. In a few lines:
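Cells (HepG2) bearing transfected cis-promoter reporter transcription units were treated with chemical for 24 hours. Reporter mRNA was measured via RT-PCR with capillary electrophoresis, and activity was fitted in both directions relative to DMSO.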

Experiment [13] is described as follows: ATG_ISRE_CIS: Attagene CIS-FACTORIAL HepG2 Assay for human Interferon Regulatory Factor 1 (IRF1) binding to an Interferon-Stimulated Response Element (ISRE) (AID 2282948). To be noted: HepG2 ISRE cis-reporter (Attagene), mRNA transcription readout; actives raise or lower the signal. Put shortly:
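Multiplexed mRNA reporter readout in human liver HepG2 cells: cis-element-driven reporters transfected, compound added for 24 h, transcripts amplified, fluorescently labelled and sized by capillary electrophoresis; curve fitting bidirectional against DMSO.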

Experiment [14] in a line: ATG_M_32_CIS: Attagene CIS-FACTORIAL HepG2 Assay for M32 Transcription Factor (Internal Marker) (AID 2282949).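 Note: background control marker of the multiplexed CIS panel rather than a real target.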 The note with it: HepG2 Attagene cis-factorial M32 reporter, mRNA; actives raise or lower the signal. Put shortly: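 HepG2 transfectants (cis-regulated reporter transcription units) dosed 24 h. Reporter mRNA by RT-PCR plus CE, analysed as gain or loss relative to DMSO.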

Experiment [15] is described as follows: ATG_M_06_CIS: Attagene CIS-FACTORIAL HepG2 Assay for M06 Transcription Factor (Internal Marker) (AID 2282950). To be noted: HepG2 Attagene CIS-FACTORIAL M06 internal marker reporter; actives raise or lower the signal. Put shortly: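 Steps: transfect HepG2 with multiplexed cis-element reporter constructs; dose chemical 24 h; extract RNA with DNase treatment; reverse-transcribe, PCR-amplify, 6-FAM label, HpaI digest; separate fragments by capillary electrophoresis. Activity fitted both directions versus DMSO.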

For experiment [16], the target named is Hypoxia-inducible factor 1-alpha (Homo sapiens) (UniProt Q16665). The experiment can be described thus: ATG_HIF1a_CIS: Attagene CIS-FACTORIAL HepG2 Assay for human Hypoxia Inducible Factor 1 (HIF1A) (AID 2282951). To be noted: HepG2 Attagene cis-factorial HIF1a reporter transcription; actives raise or lower the signal. In a few lines:
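Activity is fitted in both directions relative to DMSO. Reporter transcripts are read by RT-PCR, fluorescent primer extension and capillary electrophoresis after 24 h chemical treatment. The cells are HepG2 carrying transiently transfected cis-element-driven reporter units responding to endogenous factors.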

Experiment [17] concerns the target Heat shock factor protein 1 (Homo sapiens) (UniProt Q00613). Description: ATG_HSE_CIS: Attagene CIS-FACTORIAL HepG2 Assay for human Heat Shock Transcription Factor 1 (HSE) (AID 2282953). To be noted: HepG2 HSE cis-reporter, Attagene RNA transcription; actives raise or lower the signal. Put shortly: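 Cells were transfected with cis-element-driven reporter constructs, dosed for 24 h, then total RNA was reverse-transcribed and reporter cDNA amplified, FAM-labelled and digested with HpaI. Fragments were resolved by capillary electrophoresis; gain or loss was fitted against DMSO.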

A short description of experiment [18]: ATG_MRE_CIS: Attagene CIS-FACTORIAL HepG2 Assay for human Metal Responsive Element (MRE) (AID 2282954). The note with it: HepG2 MRE cis-reporter transcription, Attagene multiplex; actives raise or lower the signal. Put shortly: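 Cells were transfected with cis-promoter reporter transcription units, then dosed for 24 h. RNA was reverse-transcribed, amplified, fluorescently labelled and resolved by capillary electrophoresis, and activity was fitted in both directions relative to DMSO.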

Experiment [19] in a line: ATG_PBREM_CIS: Attagene CIS-FACTORIAL HepG2 Assay for human Phenobarbital-responsive Enhancer Module (PBREM) (AID 2282955). The note with it: HepG2 PBREM cis-reporter, Attagene multiplexed transcription; actives raise or lower the signal. In a few lines: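 Endogenous transcription factor activity was read from reporter transcripts in transiently transfected human HepG2 liver cells after 24 h dosing. RT-PCR products were fluorescently labelled, HpaI-cut and sized by capillary electrophoresis; activity fitted bidirectionally against DMSO baseline.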

Experiment [20] has as its target Hepatocyte nuclear factor 6 (Homo sapiens) (UniProt Q9UBC0). Description: ATG_HNF6_CIS: Attagene CIS-FACTORIAL HepG2 Assay for human Hepatocyte Nuclear Factor 6 (HNF6) (AID 2282952). The note with it: HepG2 Attagene cis-factorial HNF6 reporter transcription; actives raise or lower the signal. Put shortly:
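Using cis-element reporters in HepG2 liver cells, the assay tracks endogenous factor-driven transcription 24 h post-dosing. Signal comes from 6-FAM-labelled, HpaI-digested RT-PCR fragments, with gain or loss scored against DMSO.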

Hypoxia-inducible factor 1-alpha (Homo sapiens), sequence (Q16665 whole entry, looked up): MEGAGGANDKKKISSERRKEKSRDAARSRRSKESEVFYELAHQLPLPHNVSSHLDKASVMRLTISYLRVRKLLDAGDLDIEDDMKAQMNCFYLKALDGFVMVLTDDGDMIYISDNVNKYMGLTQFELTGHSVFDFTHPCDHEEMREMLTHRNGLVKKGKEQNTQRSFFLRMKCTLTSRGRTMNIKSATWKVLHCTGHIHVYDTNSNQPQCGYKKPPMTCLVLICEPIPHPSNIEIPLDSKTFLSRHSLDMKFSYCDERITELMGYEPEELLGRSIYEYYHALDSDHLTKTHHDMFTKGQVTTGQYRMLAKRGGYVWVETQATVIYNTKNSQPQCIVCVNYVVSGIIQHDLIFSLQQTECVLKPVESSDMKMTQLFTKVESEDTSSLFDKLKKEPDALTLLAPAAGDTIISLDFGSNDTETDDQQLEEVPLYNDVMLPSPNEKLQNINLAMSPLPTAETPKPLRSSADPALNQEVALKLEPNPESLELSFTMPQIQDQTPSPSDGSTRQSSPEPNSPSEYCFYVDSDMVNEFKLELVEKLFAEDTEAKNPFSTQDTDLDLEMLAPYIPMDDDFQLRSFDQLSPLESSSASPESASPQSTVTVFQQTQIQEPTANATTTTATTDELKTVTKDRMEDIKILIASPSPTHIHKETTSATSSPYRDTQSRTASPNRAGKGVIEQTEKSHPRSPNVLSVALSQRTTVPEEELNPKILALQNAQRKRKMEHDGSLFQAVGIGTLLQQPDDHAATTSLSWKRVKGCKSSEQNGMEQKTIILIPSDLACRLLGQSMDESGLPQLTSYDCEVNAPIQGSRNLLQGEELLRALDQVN
Transcription factor E2F1 (Homo sapiens), sequence (Q01094 whole entry, looked up): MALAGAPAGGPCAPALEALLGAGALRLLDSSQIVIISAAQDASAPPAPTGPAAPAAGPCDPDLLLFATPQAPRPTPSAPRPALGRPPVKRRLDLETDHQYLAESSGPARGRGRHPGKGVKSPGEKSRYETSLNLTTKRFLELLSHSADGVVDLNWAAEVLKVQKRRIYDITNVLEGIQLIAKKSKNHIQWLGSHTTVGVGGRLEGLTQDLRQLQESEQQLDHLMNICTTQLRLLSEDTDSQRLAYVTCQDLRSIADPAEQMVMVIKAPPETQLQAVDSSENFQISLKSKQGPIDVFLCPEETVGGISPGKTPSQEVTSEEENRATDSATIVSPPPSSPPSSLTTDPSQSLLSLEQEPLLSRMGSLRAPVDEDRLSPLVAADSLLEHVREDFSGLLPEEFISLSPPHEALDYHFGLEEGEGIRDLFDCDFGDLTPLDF
Heat shock factor protein 1 (Homo sapiens), sequence (Q00613 whole entry, looked up, the tested form may be a part): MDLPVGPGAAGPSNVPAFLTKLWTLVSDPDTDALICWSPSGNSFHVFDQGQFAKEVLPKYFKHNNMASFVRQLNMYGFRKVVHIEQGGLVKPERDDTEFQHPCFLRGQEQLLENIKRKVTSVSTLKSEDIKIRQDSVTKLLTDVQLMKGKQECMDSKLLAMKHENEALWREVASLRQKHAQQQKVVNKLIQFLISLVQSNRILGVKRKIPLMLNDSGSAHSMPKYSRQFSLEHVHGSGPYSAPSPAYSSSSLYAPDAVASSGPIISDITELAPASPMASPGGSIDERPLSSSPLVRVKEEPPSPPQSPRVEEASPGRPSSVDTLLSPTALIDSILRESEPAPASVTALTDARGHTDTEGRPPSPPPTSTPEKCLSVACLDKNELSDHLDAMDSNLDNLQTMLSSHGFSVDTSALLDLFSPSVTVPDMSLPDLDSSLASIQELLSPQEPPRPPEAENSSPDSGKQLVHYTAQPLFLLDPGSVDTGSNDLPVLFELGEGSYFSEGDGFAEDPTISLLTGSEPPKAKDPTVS
Hepatocyte nuclear factor 3-beta (Homo sapiens), sequence (Q9Y261 whole entry, looked up): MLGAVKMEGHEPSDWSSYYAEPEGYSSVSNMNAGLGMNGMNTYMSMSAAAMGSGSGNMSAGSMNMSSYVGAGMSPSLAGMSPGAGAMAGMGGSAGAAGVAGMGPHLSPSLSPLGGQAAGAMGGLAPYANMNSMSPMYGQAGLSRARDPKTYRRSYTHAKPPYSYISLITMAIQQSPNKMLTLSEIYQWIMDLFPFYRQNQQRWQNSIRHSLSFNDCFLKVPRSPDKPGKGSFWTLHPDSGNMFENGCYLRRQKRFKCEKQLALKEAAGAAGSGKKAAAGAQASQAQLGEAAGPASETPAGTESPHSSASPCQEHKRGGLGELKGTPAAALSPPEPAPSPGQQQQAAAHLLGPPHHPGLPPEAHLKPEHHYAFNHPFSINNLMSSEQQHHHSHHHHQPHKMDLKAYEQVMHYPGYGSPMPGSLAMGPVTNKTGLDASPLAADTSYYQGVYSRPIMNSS
Hepatocyte nuclear factor 6 (Homo sapiens), sequence (Q9UBC0 whole entry, looked up, the tested form may be a part): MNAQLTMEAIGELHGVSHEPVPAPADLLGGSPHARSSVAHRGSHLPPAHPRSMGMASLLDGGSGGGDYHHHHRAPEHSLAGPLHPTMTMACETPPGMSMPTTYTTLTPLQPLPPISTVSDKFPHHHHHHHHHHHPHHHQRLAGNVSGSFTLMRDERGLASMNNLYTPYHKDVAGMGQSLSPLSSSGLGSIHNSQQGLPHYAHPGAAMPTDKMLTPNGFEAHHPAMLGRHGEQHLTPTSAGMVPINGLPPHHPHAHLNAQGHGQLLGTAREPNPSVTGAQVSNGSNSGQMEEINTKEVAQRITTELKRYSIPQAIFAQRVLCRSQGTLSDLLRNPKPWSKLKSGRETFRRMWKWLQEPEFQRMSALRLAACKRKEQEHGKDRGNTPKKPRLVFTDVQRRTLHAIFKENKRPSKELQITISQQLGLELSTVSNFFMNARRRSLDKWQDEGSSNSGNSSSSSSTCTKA

In the case of `OCc1ccccc1`, the outcome in experiment [1], in experiment [2], in [3], in [4], in experiment [5] and in experiment [6] was inactive. The result in experiment [7], in [8], in experiment [9], in experiment [10], in experiment [11] and in experiment [12] was inactive. Further, the call in experiment [13], in [14], in experiment [15], in [16], in experiment [17] and in [18] was inactive. Also, the result in [19] was inactive.
Regarding `OC(Cn1cncn1)(Cn1cncn1)c1ccc(F)cc1F`, the outcome in experiment [1], in experiment [2], in [3], in experiment [4], in experiment [5] and in experiment [6] was inactive. In addition, the result in experiment [7], in experiment [8], in experiment [9], in [10], in experiment [11] and in [12] was inactive. Moreover, the call in experiment [13], in experiment [14], in [15], in [16], in experiment [20] and in experiment [17] was inactive.
With `NCC(F)(F)C(F)(F)C(F)(F)C(F)(F)F`, the call in experiment [1], in [2], in experiment [3], in experiment [4], in [5] and in [6] was inactive. The outcome in [7], in experiment [8], in [9], in experiment [10], in [11] and in experiment [12] was inactive. Also, the compound was classed as inactive in experiment [13], in experiment [14], in [15], in [16], in experiment [20] and in [17]. For the same compound, the result in experiment [19] was inactive.
Take `C[C@@H](Oc1ccc(CNC(=O)c2cccnc2Oc2ccc3c(c2)OCO3)c(F)c1)C(=O)O`: the call in experiment [1], in experiment [2], in experiment [3], in experiment [4], in experiment [5] and in experiment [6] was inactive. Further, the compound was classed as inactive in experiment [7], in experiment [8], in [9], in experiment [10], in [11] and in experiment [12]. The result in experiment [13], in experiment [14], in experiment [15], in experiment [16], in [17] and in experiment [19] was inactive.
Take `FC(F)C(F)(F)COCC1CO1` (centres undefined): the call in experiment [1], in experiment [2], in experiment [3], in experiment [4], in experiment [5] and in [6] was inactive. Moreover, the compound was classed as inactive in [7], in experiment [8], in [9], in experiment [10], in experiment [11] and in experiment [12]. For the same compound, the result in [13], in experiment [14], in experiment [15], in [16], in experiment [20] and in experiment [17] was inactive. Further, the call in experiment [18] and in experiment [19] was inactive. Moreover, the AC50 in [6] is 118 µM (active).
On to `CCCc1ccccc1`, for which the result in [1], in experiment [2], in [3], in [4], in experiment [5] and in experiment [6] was inactive. Also, the result in experiment [7], in experiment [8], in [9], in experiment [10], in experiment [11] and in experiment [12] was inactive. Also, the call in experiment [13], in [14], in experiment [15], in [17], in experiment [18] and in [19] was inactive. Moreover, in experiment [16], the AC50 is 60.7 µM (active).
